Source: PubChem (National Center for Advancing Translational Sciences (NCATS))
A selection: hits, their analogues and other compounds. The true share with any hit is near 21%.
CHX counter: counter-screen for Shiga toxin inhibitors: cycloheximide protein synthesis inhibition. cell reporter, cycloheximide protein synthesis inhibition counterscreen. max response, %. hit rate 12% among 300,000. AID 2314; in the data active means max response mostly above about 13%, no sharp cut-off; inactive means mostly below about 14%; further: read at 38.3 µM for the half of the compounds with a filed dose; 0% is about no effect
HCV inhibitor: HCV inhibition; Huh7.5.1 HCVcc-Cre infection, luciferase reporter, 44 h; Potency, µM (doses to about 41.8 µM), without a hit: at the highest dose activity change, negative = inhibition, usual class: inhibitors; hit rate 3.4% among 340,000; AID 651820; further: potency means the concentration at half of the fitted maximal effect; on the % scale 0 is the no-effect control and ±100 the full control effect
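HCVcc-Cre virus at an moi near 0.5 was added right after compound to cells cultured 4 h from seeding (1,000 cells/well). Luciferase activity was determined 44 h later, 15 min after substrate addition at RT.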
Pf growth 96h: inhibits malaria parasite growth, 96 h. hit rate 6.9% among 320,000. P. falciparum luciferase reporter growth, 96 h. Potency, µM (titrated, usually from 28.7 µM), without a hit: top-dose activity change, negative = inhibition, most hits filed as inhibitors; further: potency means the concentration at half of the fitted maximal effect; on the % scale 0 is the no-effect control and ±100 the full control effect
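Infected RBCs, 2% Hct / 0.05% parasitemia final; luciferase-reporter P. falciparum; cpd 96 h, 37 C, 5% CO2; luciferase detection reagent; luminescence.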
AMA1 RON2 block: disrupts binding of P. falciparum AMA1 to RON2; AlphaScreen AMA1-biotinylated RON2 peptide binding; Potency, µM (doses to about 58.2 µM), without a hit: at the highest dose activity change, negative = inhibition, usual class: inhibitors; hit rate 0.2% among 360,000; AID 720542;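 further: potency means the concentration at half of the fitted maximal effect; 0% = vehicle wells and -100% = peptide control; nearly all actives have a fitted effect of over 45% in size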
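AMA1 (3D7) with his tag at 25 nM final met compounds first, then biotinylated RON2 peptide at 25 nM; detection used donor plus acceptor beads, 10 µg/mL apiece, read by AlphaScreen after 30 min at room temperature.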
Pf growth 48h: P. falciparum growth inhibition at 48 hours (one generation); P. falciparum luciferase growth in erythrocytes, 48 h; Potency, µM (highest dose often 28.7 µM), for the others: at the highest dose activity change, negative = inhibition, usual class: inhibitors; hit rate 5.9% among 310,000; AID 504832; further: potency means the concentration at half of the fitted maximal effect; on the % scale 0 is the no-effect control and ±100 the full control effect
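Luciferase-expressing parasites in RBCs, 2% Hct / 0.1% parasitemia final; RPMI 1640 + 0.5% Albumax; 37 C, 5% CO2, one generation; luminescence read-out, lower signal = inhibition.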
Shiga toxin inh: Shiga toxin inhibition. Vero cells, Shiga toxin protein synthesis inhibition reporter. inhibition, % at 38.7 µM. hit rate 9.2% among 290,000. AID 2315; in the data active means inhibition mostly above about 28%, no sharp cut-off; inactive means mostly below about 43%; further: 0% is about no effect
Starred values were filed as active, the others as inactive; ? = inconclusive; / = no result given; [ ] = dose if it differs, or a comment. Unless noted, the call rests on the fitted dose curve; in most records, active means well fitted curve in the direction sought with a large enough effect; inconclusive means small, poorly fitted or top-dose-only effect, or another doubt; inactive means no such curve, though single readings can be large; an effect the other way counts as inactive or inconclusive.

SMILES	CHX counter	HCV inhibitor	Pf growth 96h	AMA1 RON2 block	Pf growth 48h	Shiga toxin inh
Cc1c(C(=O)NCc2cccc(C(F)(F)F)c2)sc(=O)n1Cc1cccc(F)c1	/	/	/	0%	/	/
COc1cc(OC)c2c(OC)cccc2n1	-2	?	20%	18%	1%	-7
CCc1nc2ccc(C(=O)NC(C)(C)C)cn2c1N(CC)Cc1cccc(Br)c1	/	/	/	0%	/	/
O=C(CSc1ccc(Cl)cc1)N1CCN(c2c(Cl)cccc2[N+](=O)[O-])CC1	56*	?	125%	?	7%	46
CCSc1nnc2ccc(-c3ccc(C)cc3)nn12	26*	-6%	1%	9%	-6%	34
CCc1ccc(OCC(=O)Nc2ccc(S(=O)(=O)N3CCCC3)cc2)c(Br)c1	10	?	/	-14%	13µM*	1
COc1ccc(/C=N/NC(=O)c2ccoc2C)cc1CN1CCN(c2ccc(F)cc2)CC1	45*	?	?	-3%	9.3µM*	51*
Nc1c(C(=O)NCCN2CCOCC2)c2nc3ccccc3nc2n1CCc1ccccc1	-2	?	-19%	28%	9.3µM*	-11
O=C(Nc1ccc2ccccc2c1)c1ccc(Cl)cc1	41*	0%	5.2µM*	7%	222%	68*
CC(C(=O)NC(=O)NC1CCCCC1)N1CCN(c2ccccn2)CC1 (configuration not stated)	0	-9%	-9%	3%	-1%	40
COc1ccc(OCC(=O)Nc2ccc3c(c2)nc(CCN2CCN(c4ccccn4)CC2)n3C)cc1	/	/	/	-14%	/	/
COc1ccc(/C=C2\SC(=S)N(CC(=O)Nc3nnc(C)s3)C2=O)cc1	-2	3%[8.37 µM]	-34%	84%	-1%	-10
Cc1cc(NC(=O)c2ccc(OCC3CCCO3)cc2)ccc1Br (configuration not stated)	/	/	/	7%	/	/
Cc1ccc(Nc2nc(NCCO)nc3c2cnn3C)cc1Cl	-1	13µM*	?	-10%	-23%	-6
CC1=C(C(=O)OCc2ccccc2)C(c2ccccc2)NC(=O)N1CCCCCC(=O)O (configuration not stated)	-4	-15%[8.37 µM]	?	11%	-21%	-16
O=C(COC(=O)/C=C/c1cccc(F)c1)NC(=O)NCc1ccccc1	/	-6%	/	-11%	/	/
COc1cc(O)cc2c1[C@@H]1Oc3c(ccc(O)c3CC=C(C)C)[C@@H]1CO2	/	?	/	-9%	/	/
COc1cccc(C2C3=C(CCCC3=O)Nc3[nH]n(-c4ccccc4)c(=O)c32)c1 (configuration not stated)	-5	17%	-18%	17%	-10%	25
O=C(O)COc1ccc(CCNS(=O)(=O)c2ccccc2)s1	/	/	-4%	/	2%	/
Cc1cc(C(=O)CSc2nc3ccc(Cl)cc3[nH]2)c(C)n1Cc1ccco1	/	?	/	14%	/	/
O=C(CCSc1ccccc1)N1CCN(c2ccccc2)CC1	39*	?	?	23%	75%	90*
O=C(NC1CCCc2c1cnn2-c1ccccc1F)c1ccncc1 (configuration not stated)	/	/	/	10%	/	/
C/C(=N\NC(=O)c1ccc(O)cc1O)c1cccnc1	40*	2%	?	41%	95%	73*
COc1cc(CNCc2cccs2)ccc1OCc1ccccc1	26*	?	?	?	36%	7
Nc1ccccc1C=C1Cc2ccccc2C1=O	/	-23%	/	21%	/	/
SMILES	CHX counter	HCV inhibitor	Pf growth 96h	AMA1 RON2 block	Pf growth 48h	Shiga toxin inh
CC(=O)Nc1ccc(NC(=O)Nc2ccccc2)cc1	25*	9%	103%	-5%	98%	64*
Cc1ccc(NC(=O)COC(=O)C2CC2(Cl)Cl)cc1C (configuration not stated)	31*	17%	49%	-2%	20%	60
Cc1cc(C(=O)Nc2cccc(C(=O)O)c2)oc1C	38*	7%	47%	-4%	162%	81*
C/C(=N\Nc1cccc2cccnc12)c1ccc[nH]1	40*	6%	252%	-11%	421%	75*
Cc1ccc(C(=O)C[n+]2cc(-c3ccc(C)cc3)n3c2CCCCC3)cc1	-5	?	0.41µM*	-1%	0.41µM*	66
Cc1cc(Br)ccc1NC(=O)C1C2CCC(O2)C1C(=O)O (configuration not stated)	1	-4%	?	-5%	20%	-14
CCOC(=O)c1ccc(N2C(=O)c3n[nH]c(C)c3C2c2ccc(OC)cc2OC)cc1 (configuration not stated)	-2	4%	12µM*	5%	?	-2
CC(C)(C)c1ccc(C(=O)NC2CCN(Cc3ccccc3)CC2)cc1	-4	?	3.3µM*	-3%	?	-8
CCOC(=O)c1c(NC(=O)CSc2nnc(C)o2)sc(C)c1C	-5	-23%	41%	-4%	-23%	-4
CCOc1ccccc1NC(=O)CC1Nc2ccccc2NC1=O (configuration not stated)	5	?	3.3µM*	-8%	2.3µM*	13
CCc1ccc(NC(=O)CSc2nnc(Cc3cccn3C)n2-c2ccc(F)cc2)cc1	-1	2%	2.3µM*	-2%	10µM*	-8
CCOC(=O)C1(CC)NC(c2ccc(OC)cc2OC)C2C(=O)N(C)C(=O)C21 (configuration not stated)	-3	-1%	?	-5%	18%	-9
CCOC(=O)C1(C)CCCN1C(=O)c1ccc2ccccc2c1 (configuration not stated)	/	/	/	13%	/	/
NC(=O)c1nn(-c2ccccc2)nc1N	18*	-1%	-14%	-21%	16%	16
O=C(/C=C/c1ccc(Cl)c(Cl)c1)N1CCOCC1	24*	18%	?	1%	13%	104*
COCCCNC(=O)C1CCC(=O)N1Cc1ccccc1Cl (configuration not stated)	-1	1%	12µM*	4%	24%	-9
COCCN(C(=S)Nc1cccc(OC)c1)C(C)c1cccs1 (configuration not stated)	15*	8%	100%	-1%	-1%	9
O=C(Nc1ccc(Cl)c(Cl)c1)OCc1cccnc1	20*	22µM*	?	-9%	-82%	42*
CCC(C)n1nccc1NC(=O)C(C)OC(=O)c1cc2ccccc2[nH]1 (configuration not stated)	2	?	/	?	?	31
